Columns and labels:
Test in all cases: PBM binding z-score (relative to random genomic background probes); higher = stronger binding; sequences stand for … in GC…GCGATTGACAGCGTAGAATGAAGG
[1] = tested on: FXR:RXRa (NR concentration 270 nM, RXRa partner concentration 90 nM)
Outline: (§1)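 Ligand-free nuclear receptor dimers were bound for 1 h to custom Agilent 4×180K protein-binding microarrays. Detection used antibodies against each partner (one per run). Binding z-scores rest on regression-normalized fluorescence, with random background probes as the reference.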

[2] = tested on: LXRa:RXRa (NR concentration 270 nM, RXRa partner concentration 90 nM)
Outline: as §1

[3] = tested on: LXRa homodimer (NR concentration 270 nM)
Outline: as §1

[4] = tested on: LXRb:RXRa (NR concentration 270 nM, RXRa partner concentration 90 nM)
Outline: as §1

[5] = tested on: LXRb homodimer (NR concentration 270 nM)
Outline: as §1

[6] = tested on: PPARa:RXRa (NR concentration 270 nM, RXRa partner concentration 90 nM)
Outline: as §1

[7] = tested on: PPARg:RXRa (NR concentration 180 nM, RXRa partner concentration 90 nM)
Outline: as §1

[8] = tested on: PPARg:RXRa 270nM:90nM, anti-RXR (NR concentration 270 nM, RXRa partner concentration 90 nM)
Outline: as §1

[9] = tested on: PPARg:RXRa 30nM:10nM, anti-RXR (NR concentration 30 nM, RXRa partner concentration 10 nM)
Outline: as §1

[10] = tested on: PPARg:RXRa 90nM:30nM, anti-RXR (NR concentration 90 nM, RXRa partner concentration 30 nM)
Outline: as §1

[11] = tested on: PPARg:RXRa DBDmut IVT, anti-RXR (DBD mutation: RXRa K156A/R161A, NR concentration 270 nM, RXRa partner concentration 90 nM)
Outline: as §1

[12] = tested on: PPARg:RXRa IVT, anti-PPARg (NR concentration 270 nM, RXRa partner concentration 90 nM)
Outline: as §1

[13] = tested on: PPARg DBDmut:RXRa IVT, anti-PPARg (DBD mutation: PPARg1 K132A/R137A, NR concentration 270 nM, RXRa partner concentration 90 nM)
Outline: as §1

[14] = tested on: PPARg DBDmut IVT, anti-PPARg (DBD mutation: PPARg1 K132A/R137A, NR concentration 270 nM)
Outline: as §1

[15] = tested on: PPARg homodimer (NR concentration 180 nM)
Outline: as §1

[16] = tested on: PXR:RXRa (NR concentration 270 nM, RXRa partner concentration 90 nM)
Outline: as §1

[17] = tested on: PXR homodimer (NR concentration 270 nM)
Outline: as §1

[18] = tested on: RARa:RXR (NR concentration 270 nM, RXRa partner concentration 90 nM)
Outline: as §1

[19] = tested on: RARa homodimer (NR concentration 270 nM)
Outline: as §1

[20] = tested on: RARb:RXRa (NR concentration 270 nM, RXRa partner concentration 90 nM)
Outline: as §1

Sequence | PBM binding z-score [1] | PBM binding z-score [2] | PBM binding z-score [3] | PBM binding z-score [4] | PBM binding z-score [5] | PBM binding z-score [6] | PBM binding z-score [7] | PBM binding z-score [8] | PBM binding z-score [9] | PBM binding z-score [10] | PBM binding z-score [11] | PBM binding z-score [12] | PBM binding z-score [13] | PBM binding z-score [14] | PBM binding z-score [15] | PBM binding z-score [16] | PBM binding z-score [17] | PBM binding z-score [18] | PBM binding z-score [19] | PBM binding z-score [20]
TCATATAGGTAATTCAGGTGAAAGTCGGCATCTA | 1.4 | 1.17 | 0.456 | 1.25 | 0.393 | 1.87 | 1.09 | 2.58 | 4.33 | 3.59 | 4.31 | 3.55 | 1.64 | 1.6 | 1.41 | 0.703 | 0.443 | 1.34 | 1.6 | 0.546
CAAACTAAGTCACAGAGGTCAAAGTCCGTGCGTA | 5.08 | 5.61 | 5.8 | 5.22 | 2.02 | 5.18 | 3.74 | 4.78 | 2.63 | 4.18 | 2.87 | 3.84 | 0.32 | 0.368 | 4.44 | 5.86 | 3.71 | 6.39 | 2.59 | 4.05
TCTGGTAGATCAGCAGGTTAAGAAAGCTGGCCAA | -0.0813 | -0.0843 | -0.0573 | 0.308 | -1.12 | 0.507 | -0.637 | 1.06 | 1.81 | 1.12 | 0.973 | -0.29 | -0.344 | -0.477 | -0.534 | -0.014 | -0.669 | 0.363 | -0.495 | 0.127
TCTTGTAGATCAAGCAGGTTAAAAAAGCCTGAGT | 0.399 | 0.66 | 0.0137 | 0.802 | -0.381 | 1.05 | -0.353 | 1.21 | 2.5 | 1.89 | 1.71 | 0.721 | 0.175 | 0.427 | 0.249 | 0.876 | 0.157 | 0.523 | 0.0055 | 0.189
GCTAGCAGGCCATGTGGGTCACTCAATGACGGGC | -0.267 | -0.154 | -0.643 | -0.292 | -1.04 | 1.58 | 1.31 | 1.18 | -0.316 | 0.415 | 2.25 | 3.4 | -0.133 | -0.744 | -0.23 | 0.289 | -0.533 | 0.567 | -0.664 | 1.26
ATCGAAAGGTCGAGGTGGGTATAGAGAAAGGGAA | 4.46 | 3.55 | 0.722 | 3.12 | 0.942 | 4.74 | 2.59 | 3.11 | 1.17 | 1.97 | 0.271 | 1.55 | 0.846 | 1.16 | 2.17 | 2.99 | 0.988 | 3.5 | 1.9 | 4.34
ATATGTAGGTTAGGTGGGGTCATTCAGACTAGGC | 5.01 | 6.16 | 3.73 | 5.37 | 2.74 | 5.23 | 5.59 | 5.49 | 2.48 | 4.67 | 6.72 | 5.87 | 2.01 | 3.16 | 2.99 | 6.47 | 4.9 | 6.09 | 1.79 | 2.98
CCTATTAGTTGACCATAAGGGCAACAGAAGCTCG | 0.832 | 0.536 | 0.381 | 0.601 | 0.473 | 0.814 | 0.639 | 0.432 | 0.111 | 0.284 | 0.409 | 0.628 | -0.0621 | 0.417 | 1.95 | 0.896 | 0.847 | 1.15 | 1.6 | 1.42
CCTTACGGGTCACGAGGCTATAGCACGACGAGCG | 6.52 | 3.97 | 0.0117 | 3.26 | -0.222 | 5.83 | 6.52 | 5.91 | 2.64 | 4.4 | 3.61 | 4.78 | 0.556 | -0.248 | 1.81 | 3.26 | -0.243 | 4.45 | 0.264 | 4.23
ACAGCCAGGTGATGAAGGTAACTCAGGCTATCAT | -0.381 | -0.496 | -0.468 | -0.553 | -0.982 | 0.0268 | 0.565 | -0.0458 | -0.229 | -0.315 | 0.0691 | 0.392 | -0.315 | -0.803 | -0.425 | -0.407 | -0.502 | 0.0022 | -0.504 | -0.00483
TTACCAAAGTGAAGGTCGTTGATCCCTCTGTAGA | 2.06 | 2.07 | -0.0239 | 1.33 | -0.489 | 1.15 | -0.21 | 0.882 | 0.58 | 0.768 | 0.0303 | 0.266 | -1.3 | -0.698 | 0.00936 | 1.15 | 0.234 | 1 | -0.568 | 0.632
TCTAGCAGGCCAGCGGGTCACTCAAGAGGTACGG | 0.662 | 0.558 | -0.567 | 0.777 | -0.97 | 1.92 | 0.601 | 1.74 | 1.72 | 1.65 | 0.972 | 1.03 | -0.284 | -0.723 | 0.406 | 1.12 | -0.865 | 1.81 | -0.465 | 1.81
TCATTTAGGTAAAAGGTGAAAGTCGGTGTGGTAA | 1.72 | 1.89 | 0.427 | 1.95 | 0.881 | 5.05 | 8.63 | 8.2 | 9.56 | 9.37 | 4.84 | 4.91 | 0.936 | 1.44 | 2.08 | 1.42 | 0.93 | 2.74 | 1.77 | 2.05
CCGACTGGGGCAAGATTACCATAACGCACAGCCA | -0.454 | -0.432 | -0.473 | -0.425 | -1.17 | -0.0466 | 1.17 | 0.422 | -0.715 | -0.513 | 2.97 | 2.41 | -0.0501 | -0.549 | -0.195 | -0.741 | -0.382 | -0.513 | -0.747 | 0.315

— the supplement of paper PMC6555819
